# Laboratory results as given in PubChem BioAssay.
# Where “and” joins values, the source holds several entries; their conditions need not be identical. Equal values may be shown once. Calls of active or inactive are those of the source.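 How the source made its calls, unless noted: active means compounds whose cell count with miR-34 switched on is under 0.7 times the count with it off; inactive means the rest.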
# What was measured:
# [1] = EMT-state selective cytotoxicity in co-culture – imaging, PC-3E GFP, TEM4-18 mCherry, primary screen (AID 1345086;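 active means compounds killing one labelled cell type while sparing the other, by normalised counts and ratio limits, not self-fluorescent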;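 on all read-outs here: cells exposed to compound for 72 h before imaging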;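 on red/green cell ratio (normalised): normalised mesenchymal count divided by normalised epithelial count so high means epithelial killing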); details: PC-3E GFP / TEM4-18 mCherry co-culture, imaging cell counts, at 1 µM; for red/green cell ratio (normalised): actives lie on both sides, counts scaled to control wells, 1 = unselective
# [2] = viability loss with induced miR-34 in A549 – imaging, A549 dox-inducible miR-34, nuclei and caspase counts, primary screen (AID 1347080); details: A549 miR-34 inducible, Hoechst nuclei count, 48 h
# [3] = biological target: NAD(+) hydrolase SARM1 (Homo sapiens) (UniProt Q6SZW1); assay: blocking NAD cleavage by SARM1 SAM-TIR – cell lysate, NAD-Glo luminescence (AID 1508614;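 active means compound whose remaining NAD level is above about 45 nM, limit read from the data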); details: SAM-TIR HEK293T lysate NADase, at 1 µM, stronger effect = higher value
# Sequence of NAD(+) hydrolase SARM1 (Homo sapiens) (Q6SZW1 whole entry, looked up): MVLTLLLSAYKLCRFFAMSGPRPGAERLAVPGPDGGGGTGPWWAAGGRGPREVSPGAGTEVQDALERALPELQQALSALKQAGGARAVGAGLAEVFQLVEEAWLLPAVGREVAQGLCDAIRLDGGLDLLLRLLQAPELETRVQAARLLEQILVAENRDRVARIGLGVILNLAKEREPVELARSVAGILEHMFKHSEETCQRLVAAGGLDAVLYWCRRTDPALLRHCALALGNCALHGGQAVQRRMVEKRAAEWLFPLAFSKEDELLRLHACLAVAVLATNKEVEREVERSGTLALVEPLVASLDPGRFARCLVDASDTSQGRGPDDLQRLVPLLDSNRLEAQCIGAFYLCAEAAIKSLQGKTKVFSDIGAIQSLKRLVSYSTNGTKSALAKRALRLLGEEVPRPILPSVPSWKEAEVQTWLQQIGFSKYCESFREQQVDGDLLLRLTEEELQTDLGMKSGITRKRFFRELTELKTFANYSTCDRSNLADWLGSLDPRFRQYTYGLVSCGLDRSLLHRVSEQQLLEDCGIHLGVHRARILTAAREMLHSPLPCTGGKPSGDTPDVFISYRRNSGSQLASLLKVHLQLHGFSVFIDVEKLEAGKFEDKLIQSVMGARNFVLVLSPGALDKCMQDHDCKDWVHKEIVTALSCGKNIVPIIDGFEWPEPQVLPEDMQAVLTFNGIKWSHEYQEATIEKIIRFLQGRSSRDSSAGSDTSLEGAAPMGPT
# [4] = MELAS cybrid and Rieske KO viability enhancers – cell-based, MELAS cybrids, Rieske KO mouse fibroblasts, CellTiter-Glo, primary screen (AID 1508586;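 active means mean z-score across replicates of 1.96 or higher in either the MELAS or the Rieske mutant cell line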;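 further: z relative to plate mean and SD of compound and empty wells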); details: low glucose
# [5] = galactose survival enhancers in mitochondrial complex I cybrids – cell-based, galactose medium, ATP luminescence, primary screen (AID 1645843;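 active means z-score of at least 1.8 in each of two replicates, scored against plate mean and spread of sample wells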;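 further: positive z means more ATP and so rescue of galactose-driven cybrid death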); details: complex I mutant cybrid cells, 72 h, stronger effect = higher value
# [6] = P. berghei load reduction in hepatocytes – cell-based, HepG2, luciferase luminescence, HepG2 viability, primary screen (AID 624349; in the data active means parasite load remaining mostly below about 12%, no sharp cut-off; inactive means mostly above about 10%;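 further: 100% = mean of DMSO negative control wells on the same plate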); details: P. berghei liver stage in HepG2, luciferase luminescence, concentration not given here; parasite load remaining: stronger effect = lower value; viability: measured here: HepG2 viability without parasites
# [7] = biological target: Mitogen-activated protein kinase 7 (Homo sapiens) (UniProt Q13164); assay: Gal4-ERK5 driven luciferase induction – cell-based, HTS, primary screen (AID 1508626;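 active means luciferase signal above three times the same-plate solvent-only control wells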;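 further: luciferase driven by Gal4-ERK5 fusion binding five Gal4 sites before minimal TATA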); details: HeLa Gal4-ERK5 transactivation, 18 h, at 5 µM, stronger effect = higher value
# Sequence of Mitogen-activated protein kinase 7 (Homo sapiens) (Q13164 whole entry, looked up, the tested form may be a part): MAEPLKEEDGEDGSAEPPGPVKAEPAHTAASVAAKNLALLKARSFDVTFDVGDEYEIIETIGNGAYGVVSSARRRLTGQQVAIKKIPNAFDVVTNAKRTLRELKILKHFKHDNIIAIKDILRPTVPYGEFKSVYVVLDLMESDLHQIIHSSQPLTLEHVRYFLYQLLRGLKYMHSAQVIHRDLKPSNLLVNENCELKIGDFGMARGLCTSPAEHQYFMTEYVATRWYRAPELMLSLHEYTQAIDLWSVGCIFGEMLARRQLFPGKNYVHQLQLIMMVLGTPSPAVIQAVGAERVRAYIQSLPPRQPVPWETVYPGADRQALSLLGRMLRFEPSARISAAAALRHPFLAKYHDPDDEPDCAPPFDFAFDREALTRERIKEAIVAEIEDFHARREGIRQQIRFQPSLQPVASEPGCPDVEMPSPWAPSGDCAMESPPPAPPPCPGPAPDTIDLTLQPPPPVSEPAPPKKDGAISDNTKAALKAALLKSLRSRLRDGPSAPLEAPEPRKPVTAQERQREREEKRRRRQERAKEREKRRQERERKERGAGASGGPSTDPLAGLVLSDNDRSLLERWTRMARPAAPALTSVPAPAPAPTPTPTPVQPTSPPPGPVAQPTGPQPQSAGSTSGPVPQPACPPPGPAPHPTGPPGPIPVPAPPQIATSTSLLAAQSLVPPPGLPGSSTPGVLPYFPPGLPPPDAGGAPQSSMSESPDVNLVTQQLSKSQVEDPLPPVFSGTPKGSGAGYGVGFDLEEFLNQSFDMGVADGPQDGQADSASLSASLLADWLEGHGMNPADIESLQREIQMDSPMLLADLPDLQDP
# [8] = measured here: epithelial PC-3E GFP cell survival
# [9] = measured here: mesenchymal TEM4-18 mCherry cell survival
# [10] = stronger effect = lower value, cell number ratio, induced over uninduced
# [11] = measured here: relative caspase fold change +Dox/-Dox
# [12] = measured here: total cells with miR-34 induction, stronger effect = lower value
# [13] = measured here: total cells without miR-34 induction
# [14] = MELAS cybrid survival, CellTiter-Glo 48 h, stronger effect = higher value
# [15] = Rieske KO mouse fibroblast survival, CellTiter-Glo 72 h
SMILES,red/green cell ratio (normalised) [1],"normalised cell number [1, 8]","normalised cell number [1, 9]","fold change [2, 10]","fold change [2, 11]","cell count [2, 12]","cell count [2, 13]",remaining NAD [3],"z-score [4, 14]","z-score [4, 15]",z-score [5],parasite load remaining [6],viability [6] [%],luciferase signal [7]
CC(=O)C1C(=O)C=C(C)OC1=O (centres undefined),1.08 (inactive),0.99,1.07,0.96 (inactive),0.723,9120,9500,10 nM (inactive),–,–,–,–,–,–
O=C1C2CC3CC1CC(O)(C3)C2,0.85 (inactive),1.16,0.99,0.951 (inactive),0.928,9100,9570,10 nM (inactive),–,–,–,–,–,–
Nc1ccn(C2CSC(CO)O2)c(=O)n1 (centres undefined),1 (inactive),1.14,1.13,0.986 (inactive) and 0.882 (inactive),1.5 and 0.897,10000 and 7840,10200 and 8880,–,-0.261 (inactive),0.414,1.16 (inactive),–,–,–
CC1(C)OC(=O)C(OCC2CC2)=C1c1ccc(S(C)(=O)=O)cc1,1.08 (inactive),1.02,1.1,0.945 (inactive),0.86,8900,9420,10 nM (inactive),–,–,–,–,–,–
CC1=C(/C=C/C(C)=C/C=C/C(C)=C/C=C/C=C(C)/C=C/C=C(C)/C=C/C2=C(C)C(=O)CCC2(C)C)C(C)(C)CCC1=O,1.05 (inactive),0.85,0.9,0.905 (inactive),1.09,10100,11200,–,0.499 (inactive),1.32,0.415 (inactive),32.7% (inactive),102,100 AU (inactive)
O=C(O)C1CSCN1 (centres undefined),0.88 (inactive),1.25,1.1,0.957 (inactive),0.618,9140,9550,10 nM (inactive),–,–,–,–,–,–
CC(C)Nc1ncccn1,0.89 (inactive),1.16,1.03,0.885 (inactive),0.978,8370,9450,10 nM (inactive),–,–,–,–,–,–
C=CCCCCCCCCC(=O)[O-].C=CCCCCCCCCC(=O)[O-].[Zn+2],1.08 (inactive),0.98,1.05,0.86 (inactive),4.55,11700,13600,10 nM (inactive),–,–,–,88.8% (inactive),94.5,48 AU (inactive)
